# In PubChem BioAssay (NCI):
# Compounds without any hit were thinned out: in the full panel of roughly 83,000, 20% have a hit.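 A percent growth of 40 corresponds to 60% growth inhibition; 0 means no net growth; -100 means all cells died. Active threshold: below 10.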 A number with no mark means an inactive call. Active and inactive are the calls of the source.
# Legend:
# Experiment in all cases: NCI-60 one-dose screen, 48 h (100 = growth as untreated, 0 = no growth, -100 = all killed)
# NCI-H226 lung = settings: 10 µM
# NCI-H322M lung = settings: 10 µM
# HOP-62 NSCLC = settings: 10 µM
# NCI-H522 lung = settings: 10 µM
# COLO 205 colon = settings: 10 µM
# DU-145 prostate = settings: 10 µM
# SF-268 CNS = settings: 10 µM
# SF-295 CNS = settings: 10 µM
# SF-539 CNS = settings: 10 µM
# M14 melanoma = settings: 10 µM
# HCT-15 colon = settings: 10 µM
# SNB-75 CNS = settings: 10 µM
# SNB-19 CNS = settings: 10 µM
# U251 CNS = settings: 10 µM
# PC-3 prostate = settings: 10 µM
# SK-MEL-5 melanoma = settings: 10 µM
# UACC-62 melanoma = settings: 10 µM
# SK-MEL-28 melanoma = settings: 10 µM
# SK-MEL-2 melanoma = settings: 10 µM
# HL-60(TB) leukemia = settings: 10 µM unless noted
SMILES,growth (NCI-H226 lung),growth (NCI-H322M lung),growth (HOP-62 NSCLC),growth (NCI-H522 lung),growth (COLO 205 colon),growth (DU-145 prostate),growth (SF-268 CNS),growth (SF-295 CNS),growth (SF-539 CNS),growth (M14 melanoma),growth (HCT-15 colon),growth (SNB-75 CNS),growth (SNB-19 CNS),growth (U251 CNS),growth (PC-3 prostate),growth (SK-MEL-5 melanoma),growth (UACC-62 melanoma),growth (SK-MEL-28 melanoma),growth (SK-MEL-2 melanoma),growth (HL-60(TB) leukemia)
CC1=C(CCC=O)C2=C(C)C3(CC3)[C@@](C)(O)C(=O)C2=C1,-61.5% (active),-84.9% (active),-62.7% (active),-90% (active),-71.4% (active),-100% (active),6.81% (active),-64.3% (active),-100% (active),-56.8% (active),-71.1% (active),-96.9% (active),-100% (active),-99.6% (active),-40.6% (active),-100% (active),-96.5% (active),-99.3% (active),-70.6% (active),
C#CCCCN(CCNc1ccnc2cc(Cl)ccc12)C(=O)CCC(=O)O[C@@H]1O[C@@H]2OC3(C)CC[C@H]4[C@H](C)CC[C@@H]([C@H]1C)[C@@]24OO3,44.9%,65.1%,58.9%,8.38% (active),7.04% (active),59.1%,56.9%,33.8%,39.2%,37.7%,12.1%,67%,56.5%,45.7%,37%,-36.1% (active),31.4%,44.1%,43.9%,-26.3% (active)
O=C(/C=C/c1ccccc1Cl)c1nc2ccccc2n1Cc1ccc(F)cc1,-75.1% (active),-42.1% (active),-77.5% (active),-81.2% (active),-83.5% (active),-34.8% (active),-2.61% (active),-86.8% (active),-94.4% (active),-79.4% (active),-83.1% (active),6.88% (active),-79.2% (active),-87.5% (active),-57.3% (active),-86.5% (active),-93.2% (active),-86.2% (active),-68.5% (active),-38.4% (active)
Cc1c2oc3c(C)ccc(C(=O)N[C@@H]4C(=O)N[C@H](C(C)C)C(=O)N5CCC[C@H]5C(=O)N(C)CC(=O)N(C)[C@@H](C(C)C)C(=O)OC4C)c3nc-2c(C(=O)N[C@@H]2C(=O)N[C@H](C(C)C)C(=O)N3CC(=O)C[C@H]3C(=O)N(C)CC(=O)N(C)[C@@H](C(C)C)C(=O)OC2C)c(N)c1=O (some centres undefined),-4.29% (active),4.93% (active),-21% (active),-38.6% (active),-71% (active),12.8%,-9.63% (active),1.34% (active),-28.4% (active),-8.68% (active),3.67% (active),-70.6% (active),4.37% (active),1.58% (active),1.32% (active),-48.6% (active),-57.5% (active),-27.8% (active),-68.5% (active),
C=CC[Se]C(=O)c1ccc(C(=O)[Se]CC=C)s1,-40.1% (active),-63.7% (active),-70.9% (active),-95.5% (active),-64.7% (active),-92.8% (active),-39.4% (active),-52.5% (active),-97% (active),-90% (active),-42.5% (active),-96.8% (active),-73.1% (active),-86.2% (active),-58.2% (active),-70.8% (active),-22.8% (active),-70.8% (active),-65.6% (active),-31.6% (active)
COCCOCCOCCOc1ccc(-n2cc(CCCN(CCNc3ccnc4cc(Cl)ccc34)C(=O)CCC(=O)O[C@@H]3O[C@@H]4OC5(C)CC[C@H]6[C@H](C)CC[C@@H]([C@H]3C)[C@@]46OO5)nn2)cc1,53.5%,69.2%,61.2%,1.23% (active),11.8%,62%,56.9%,40.5%,47.4%,34.8%,14.2%,57.6%,56.3%,46%,32.3%,-16.4% (active),37%,53.1%,47.9%,-27.5% (active)
N#Cc1cc(-c2ccnc(Nc3ccc(N4CCN(C5COC5)CC4)cc3)n2)ccc1N1CCCC1,,,,,,,,,,,,,,,,,,,,48.1%
C[C@H]1[C@H](OC(=O)CCC(=O)Nc2cnccn2)O[C@@H]2OC3(C)CC[C@H]4[C@H](C)CC[C@@H]1[C@@]24OO3,74.8%,77.4%,53.6%,-13.6% (active),11.9%,77.7%,56.3%,41.7%,33.2%,35.9%,12%,72.6%,56.3%,42.6%,36.6%,26.9%,26.3%,39.7%,31.2%,0.224% (active)
